Holding throughout (conditions): mRNA level, 48 h; actives raise or lower the signal
Read-out in assay [1]: Forkhead box O3 (FOXO3), FOXO3 (gene 2309)
Description: LTEA_HepaRG_FOXO3: Life Technologies and Expression Analysis (LTEA) Assay for Forkhead box O3 (FOXO3) using HepaRG (AID 2283459). Summed up: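 HepaRG, 48 h post-dose; 8 conc., half-log from 100 uM, 0.5% DMSO, duplicates; serum-free induction medium. Readout: FOXO3 mRNA, TaqMan qRT-PCR, housekeeping-normalized. Bidirectional curve fit vs DMSO baseline.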

Read-out in assay [2]: ABC Transporter (ABCB1), ABCB1 (gene 5243)
Description: LTEA_HepaRG_ABCB1: Life Technologies and Expression Analysis (LTEA) Assay for ABC Transporter (ABCB1) using HepaRG (AID 2283460). In outline: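 Expression of ABCB1 was quantified by qRT-PCR against three housekeeping genes after human HepaRG cultures received test chemicals for 48 hours. Concentrations spanned eight half-log steps topping at 100 uM in 0.5% DMSO; gain or loss of signal was fitted relative to vehicle.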

Read-out in assay [3]: growth arrest and DNA damage 45 (GADD45B), GADD45B (gene 4616)
Nature of the assay: LTEA_HepaRG_GADD45B: Life Technologies and Expression Analysis (LTEA) Assay for growth arrest and DNA damage 45 (GADD45B) using HepaRG (AID 2283461). In outline: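 Differentiated human HepaRG cells in serum-free induction medium exposed 48 h in duplicate to eight concentrations, top 100 uM, half-log steps, 0.5% DMSO. GADD45B mRNA by TaqMan qRT-PCR, normalized to ACTB, GAPDH, POLR2A; bidirectional fit versus DMSO.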

Read-out in assay [4]: ABC Transporter (ABCC3), ABCC3 (gene 8714)
Description: LTEA_HepaRG_ABCC3: Life Technologies and Expression Analysis (LTEA) Assay for ABC Transporter (ABCC3) using HepaRG (AID 2283462). In outline: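 Differentiated human HepaRG cells exposed 48 h in serum-free induction medium, 0.5% DMSO vehicle, 8-point half-log series to 100 uM in duplicate. ABCC3 mRNA by qRT-PCR, normalised to ACTB, GAPDH, POLR2A; bidirectional fit vs DMSO.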

Read-out in assay [5]: ABC Transporter (ABCB11), ABCB11 (gene 8647)
Description: LTEA_HepaRG_ABCB11: Life Technologies and Expression Analysis (LTEA) Assay for ABC Transporter (ABCB11) using HepaRG (AID 2283463). Summed up: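 ABCB11 transcript levels are read by Fluidigm TaqMan qRT-PCR after 48 h chemical treatment of human HepaRG cells. Concentrations span 100 uM downward in half-log steps with 0.5% DMSO; gain or loss is fitted against DMSO controls.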

Read-out in assay [6]: ABC Transporter (ABCC2), ABCC2 (gene 1244)
Description: LTEA_HepaRG_ABCC2: Life Technologies and Expression Analysis (LTEA) Assay for ABC Transporter (ABCC2) using HepaRG (AID 2283464). Summed up: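 Differentiated HepaRG cells in serum-free induction medium exposed 48 h to eight half-log concentrations up to 100 uM, 0.5% DMSO, in duplicate. ABCC2 mRNA measured by qRT-PCR (TaqMan, Fluidigm), normalized to ACTB, GAPDH and POLR2A. Fitted in both directions against DMSO.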

Read-out in assay [7]: Broad substrate specificity ATP-binding cassette transporter ABCG2 (Homo sapiens) (UniProt Q9UNQ0)
Description: LTEA_HepaRG_ABCG2: Life Technologies and Expression Analysis (LTEA) Assay for ABC Transporter (ABCG2) using HepaRG (AID 2283465). In outline:
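Read-out is ABCG2 mRNA induction or loss quantified by qRT-PCR after 48 h chemical treatment of human HepaRG cells, normalized to three housekeeping genes. Concentrations reached 100 uM top in half-log steps; fitting was bidirectional against 0.5% DMSO.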

Read-out in assay [8]: ATP-citrate lyase (ACLY), ACLY (gene 47)
Description: LTEA_HepaRG_ACLY: Life Technologies and Expression Analysis (LTEA) Assay for ATP-citrate lyase (ACLY) using HepaRG (AID 2283466). In outline: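 HepaRG, 48 h exposure, 8-pt half-log dilutions (top 100 uM), 0.5% DMSO. Readout: ACLY mRNA, TaqMan qRT-PCR, housekeeping-normalized (ACTB/GAPDH/POLR2A). Bidirectional curve fit vs DMSO.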

For 24 molecules, outcome and AC50 results are on record in PubChem BioAssay (EPA / NIEHS).

Calls of active or inactive are those of the source. How the source made its calls: active means hit-call score of the fitted dose curve at least 0.9, where 1 is the maximum; inactive means score below 0.9.

Chain of Broad substrate specificity ATP-binding cassette transporter ABCG2 (Homo sapiens) (Q9UNQ0 whole entry, looked up): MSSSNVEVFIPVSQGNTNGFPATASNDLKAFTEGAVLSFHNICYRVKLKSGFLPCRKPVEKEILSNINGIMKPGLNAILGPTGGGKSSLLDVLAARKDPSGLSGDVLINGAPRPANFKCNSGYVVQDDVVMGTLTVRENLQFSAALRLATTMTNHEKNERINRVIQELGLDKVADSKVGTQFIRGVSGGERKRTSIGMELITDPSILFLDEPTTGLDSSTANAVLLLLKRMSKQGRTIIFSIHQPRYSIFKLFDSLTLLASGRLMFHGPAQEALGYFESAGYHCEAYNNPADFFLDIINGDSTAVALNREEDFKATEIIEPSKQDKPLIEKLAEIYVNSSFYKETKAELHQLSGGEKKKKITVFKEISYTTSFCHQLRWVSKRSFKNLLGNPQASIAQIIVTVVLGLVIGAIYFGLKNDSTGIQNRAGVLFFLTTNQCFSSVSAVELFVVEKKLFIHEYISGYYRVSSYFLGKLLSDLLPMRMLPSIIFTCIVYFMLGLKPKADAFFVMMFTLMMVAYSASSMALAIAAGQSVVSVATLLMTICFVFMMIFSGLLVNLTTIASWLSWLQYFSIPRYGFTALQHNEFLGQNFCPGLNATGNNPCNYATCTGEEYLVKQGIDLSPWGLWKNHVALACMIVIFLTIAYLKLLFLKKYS

Regarding `CCCCCCCC(=O)OC`, the molecule was classed as inactive in assay [1], in assay [2], in assay [3], in assay [4], in assay [5] and in assay [6]. The result in assay [7] and in assay [8] was inactive.
As to `CC(COCC(C)OC(=O)c1ccccc1)OC(=O)c1ccccc1` (configuration not stated), the molecule was called inactive in assay [1], in assay [2], in assay [3], in assay [4], in assay [5] and in assay [6]. Moreover, the outcome in assay [7] was inactive.
The AC50 is the concentration giving half of the maximal activity seen. For the molecule `Nc1nc(=S)c2[nH]cnc2[nH]1`, the outcome in assay [1] and in assay [3] was inactive. The AC50 in assay [2] was 10.3 µM (active); in assay [4], 13.9 µM (active); in assay [5] it was 7.88 µM (active); in assay [6], 21.1 µM (active); in assay [7], 8.31 µM (active); in assay [8], 10.2 µM (active).
Consider `CCCCCCCCCCCCCCOS(=O)(=O)O`, for which the result in assay [1], in assay [2], in assay [3], in assay [4], in assay [5] and in assay [6] was inactive. Further, the result in assay [7] was inactive.
Regarding `CC(=O)[C@@]1(O)CC[C@H]2[C@@H]3CCC4=CC(=O)CC[C@]4(C)[C@H]3CC[C@@]21C`, the call in assay [1], in assay [2], in assay [3], in assay [4], in assay [5] and in assay [6] was inactive. The result in assay [7] was inactive.
Consider `C#CC(O)C(CC)CCCC` (configuration not stated), for which the call in assay [1], in assay [2], in assay [3], in assay [4], in assay [5] and in assay [6] was inactive.
Turning to `CC(C)(O)c1ccc(CNC(=O)c2cccnc2Oc2ccc(F)cc2)cc1`, the molecule was classed as inactive in assay [1], in assay [2], in assay [3], in assay [4], in assay [5] and in assay [8]. The AC50 in assay [6] was 29.5 µM (active).
`O=Cc1ccccc1C=O`: the result in assay [1], in assay [2], in assay [3], in assay [4], in assay [5] and in assay [6] was inactive. The call in assay [8] was inactive.
On to `CC1(C)C(=O)NC(=O)N1CO`, for which the outcome in assay [1], in assay [2], in assay [3], in assay [4], in assay [5] and in assay [6] was inactive. In addition, the result in assay [8] was inactive.
For the molecule `O=C(O)c1[nH]n(-c2ccc(S(=O)(=O)O)cc2)c(=O)c1N=Nc1ccc(S(=O)(=O)O)cc1`, the result in assay [1], in assay [2], in assay [3], in assay [4], in assay [5] and in assay [6] was inactive. In addition, the result in assay [8] was inactive.
Take `CCc1nc(N)nc(N)c1-c1ccc(Cl)cc1`: the molecule was called inactive in assay [1], in assay [2], in assay [3], in assay [6] and in assay [7]. Moreover, the AC50 is 74.5 µM (active) in assay [4] and 33 µM (active) in assay [5].
As for `Cc1ccc(-c2cc(C(F)(F)F)nn2-c2ccc(S(N)(=O)=O)cc2)cc1`, the AC50 was 93.6 µM (active) in assay [1], 82.2 µM (active) in assay [2], 85 µM (active) in assay [6] and 89.6 µM (active) in assay [8]. Further, the result in assay [3], in assay [4] and in assay [5] was inactive.
`CCc1cc(C2=C(C(=O)O)N(c3ccccc3C(F)(F)F)S(=O)(=O)c3ccccc32)cc2c1OCO2`: the molecule was classed as inactive in assay [1], in assay [3] and in assay [4]. Also, the AC50 is 3.3 µM (active) in assay [2]; 32.1 µM (active) in assay [5]; 1.64 µM (active) in assay [6]; 23.7 µM (active) in assay [7]; 65.2 µM (active) in assay [8].
Take `Cc1ccc(C(C)(C)C)c(O)c1`: the outcome in assay [1], in assay [2], in assay [3], in assay [4], in assay [5] and in assay [6] was inactive. Moreover, the outcome in assay [7] and in assay [8] was inactive.
Regarding `O=C1c2c(O)cccc2Cc2cccc(O)c21`, the outcome in assay [1], in assay [2], in assay [3], in assay [4], in assay [5] and in assay [6] was inactive. The result in assay [8] was inactive.
Turning to `Oc1ccc(O)cc1`, the molecule was called inactive in assay [1], in assay [2], in assay [3], in assay [4], in assay [5] and in assay [6]. Further, in assay [8], the call was inactive.
Regarding `OCC(O)CO`, the call in assay [1], in assay [2], in assay [3], in assay [4], in assay [5] and in assay [6] was inactive. In addition, the result in assay [8] was inactive.
As for `CC(C)c1cccc(C(C)C)c1`, the call in assay [1], in assay [2], in assay [3], in assay [4] and in assay [6] was inactive.
In the case of `CN(C)C(=O)NC1(c2ccccc2)CCN(CC[C@@]2(c3ccc(F)c(F)c3)CN(C(=O)c3ccccc3)CCO2)CC1`, the molecule was called inactive in assay [1], in assay [3] and in assay [7]. Besides, the AC50 in assay [2] was 1.86 µM (active); in assay [4], 47 µM (active); in assay [5], 1.96 µM (active); in assay [6], 3.81 µM (active).
In the case of `CC(N)=O`, the molecule was classed as inactive in assay [1], in assay [2], in assay [3], in assay [4], in assay [5] and in assay [6]. Moreover, the call in assay [7] was inactive.
As to `N[C@@H](Cc1c[nH]c2ccccc12)C(=O)O`, the call in assay [1], in assay [2], in assay [3], in assay [4], in assay [5] and in assay [6] was inactive. Besides, the molecule was called inactive in assay [7] and in assay [8].
For the molecule `CC(C)OC(=O)C(C)(C)Oc1ccc(C(=O)c2ccc(Cl)cc2)cc1`, the call in assay [1], in assay [2], in assay [3], in assay [4], in assay [5] and in assay [6] was inactive. The result in assay [7] was inactive.
Turning to `Oc1ccccc1O`, the result in assay [1], in assay [2], in assay [3], in assay [4], in assay [5] and in assay [6] was inactive. The call in assay [7] and in assay [8] was inactive.
With `NCCOCCOCCN`, the molecule was called inactive in assay [1], in assay [2], in assay [3], in assay [4], in assay [5] and in assay [6]. In assay [8], the molecule was called inactive. The concentration at half-maximal activity (AC50) in assay [7] was 12.1 µM (active).
